Sampled rows, rich in hits. Any-hit rate of the full collection: about 1.6%.
PME-1 primary: PME-1 (human) inhibition; Q9Y570; recombinant PME-1, FP-Rh probe fluorescence polarization; inhibition, % at 5.9 µM; actives 0.53% (n = 320,000); AID 2130;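 active = inhibition above the campaign mean of all compounds plus 3 SD, cut at about 26% in these data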;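 also: competitive labeling of PME-1 active site by serine hydrolase directed probe; 0% = PME-1 with DMSO and 100% = wells lacking PME-1 enzyme; inhibitors block probe labeling so polarization falls and inhibition rises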
PREPL inh: inhibits the human prolyl oligopeptidase-like enzyme | actives 0.68% (n = 320,000) | AID 2751 | inhibition, % at 5.96 µM | recombinant PREPL, fluorescence polarization activity-based probe | Q4J6C6; in the data active = inhibition above about 43%;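 also: 0% = enzyme with DMSO and 100% = wells lacking enzyme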
Target sequence (Q4J6C6 whole entry, looked up): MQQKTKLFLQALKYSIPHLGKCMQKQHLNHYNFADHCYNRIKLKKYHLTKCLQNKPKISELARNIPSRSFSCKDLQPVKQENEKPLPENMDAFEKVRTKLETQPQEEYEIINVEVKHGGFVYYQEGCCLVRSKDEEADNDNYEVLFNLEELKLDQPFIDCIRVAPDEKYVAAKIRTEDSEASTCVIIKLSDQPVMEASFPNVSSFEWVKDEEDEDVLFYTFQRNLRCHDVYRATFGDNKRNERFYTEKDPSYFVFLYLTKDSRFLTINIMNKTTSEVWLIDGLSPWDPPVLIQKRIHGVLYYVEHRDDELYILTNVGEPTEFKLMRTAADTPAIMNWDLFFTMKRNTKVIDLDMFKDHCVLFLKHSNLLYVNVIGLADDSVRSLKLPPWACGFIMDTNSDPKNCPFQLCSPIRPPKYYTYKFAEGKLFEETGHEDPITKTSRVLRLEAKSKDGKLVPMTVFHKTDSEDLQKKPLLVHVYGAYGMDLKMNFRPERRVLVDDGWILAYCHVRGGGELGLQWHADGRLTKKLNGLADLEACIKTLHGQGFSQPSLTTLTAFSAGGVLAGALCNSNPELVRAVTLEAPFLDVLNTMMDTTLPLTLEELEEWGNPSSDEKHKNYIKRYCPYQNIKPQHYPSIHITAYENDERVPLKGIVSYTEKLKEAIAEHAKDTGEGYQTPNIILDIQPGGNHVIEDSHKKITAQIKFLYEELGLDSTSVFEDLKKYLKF
LYPLA2 counter: counter-screen for PME1 inhibitors: inhibitors of human LYPLA2; recombinant LYPLA2, FP-Rh probe fluorescence polarization; inhibition, % at 5.9 µM; actives 0.38% (n = 320,000);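 active = inhibition above the screen-wide mean plus 3 SD, limit set per campaign, cut at about 26% in these data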;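 also: 0% = LYPLA2 with DMSO and 100% = wells lacking LYPLA2 enzyme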
Fam108B inh: counter-screen for RBBP9 inhibitors: inhibitors of mouse Fam108B; actives 0.33% (n = 300,000); inhibition, % at 9.51 µM; recombinant Fam108B, FP-Rh probe fluorescence polarization;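 active = inhibition above the screen mean inhibition plus 3 SD, computed separately per campaign, cut at about 18% in these data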;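 also: inhibitors lower polarization as less probe binds the enzyme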
LYPLA1 counter: blocks human lysophospholipase 1, a PME1 counter-screen; O75608; recombinant LYPLA1, FP-Rh probe fluorescence polarization; inhibition, % at 5.9 µM; actives 0.16% (n = 320,000);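 active = inhibition above the mean of all tested compounds plus 3 SD, set per campaign, cut at about 14% in these data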;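 also: inhibitors block serine hydrolase probe labeling of LYPLA1 so polarization falls; 0% = enzyme with DMSO and 100% = wells lacking LYPLA1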
MEX-5 binding: C. elegans MEX-5 TCR-2 RNA binding activity | Q9XUB2 | MEX-5/FITC-TCR2 RNA binding, fluorescence polarization; active compounds read low | activity score (negative = inhibition of binding), % at 10 µM | actives 0.38% (n = 300,000);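 active = inhibition past about -25% in most replicates, and total fluorescence under double the plate's negative control median, limit read from the data; inconclusive = replicates evenly split on the limit, or fluorescence at least double controls; inactive = too little inhibition in most replicates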;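 also: 0% = DMSO and -100% = 5 µM competing unlabeled TCR2 RNA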
* hit, by the source's call; ? = inconclusive; nt = not tested or not shown.

SMILES	PME-1 primary	PREPL inh	LYPLA2 counter	Fam108B inh	LYPLA1 counter	MEX-5 binding
CCOCCCNC(=S)N1CCN(Cc2ccco2)CC1	-5	-3	-2	4	1	1
Oc1ccc(O)c(-c2cnns2)c1	1	5	-3	2	-7	-63*
O=C(O)COc1ccc(/C=C/c2nc(-c3ccccc3O)n[nH]2)cc1	-29	4	-4	0	-2	-101*
O=C1CCC(C(=O)OCc2nnc(-c3ccc(Cl)cc3)o2)=NN1	-3	3	5	-1	2	1
O=C(NC1CC1)c1ccc(N2CCCCC2)c([N+](=O)[O-])c1	6	6	3	2	-3	1
O=c1[nH]c(CSc2nc3ccccc3o2)nc2c1cnn2-c1ccccc1	-13	-17	-9	-9	-3	-4
S=c1[nH]c2ccccc2n2c(=S)[nH]nc12	-1	13	5	1	2	-42*
O=C(O)COc1ccccc1C(Nc1cccnc1)c1cc(Cl)c2cccnc2c1O (stereo not drawn)	nt	nt	nt	nt	nt	-59*
N=C1C(c2nc3ccccc3[nH]2)=C(O)CN1c1ccc(CC(=O)O)cc1	10	17	-2	5	-2	-85*
O=C(N/N=C/c1ccco1)/C(=C/c1cccc([N+](=O)[O-])c1)NC(=O)c1ccccc1	1	47*	9	3	0	-3
COc1ccc(-c2cc(-c3ccc(C)cc3)n[nH]2)c(O)c1	47*	-1	-6	5	-8	0
CCN1CCN(C(=O)c2cc3c(=O)n4ccccc4nc3s2)CC1	-3	4	-3	-1	-1	1
CC(=O)Nc1ccc(S(=O)(=O)NNC(=O)C(=O)NNc2ccccn2)cc1	1	4	11	-2	3	-45*
Cc1[nH]c2ccccc2c1C(=O)COC(=O)c1ccc[n+]([O-])c1	-3	6	1	-3	-1	-1
O=C(NC(=S)Nc1ccc(N2CCOCC2)cc1)c1ccco1	2	4	13	-1	2	0
CCOC(=O)/C(C#N)=C/c1cc2ccccc2nc1N1CCCCC1	3	0	-1	-2	-3	-39*
Oc1ccc(C2=CSC3=NCCN23)cc1O	-3	-9	-1	0	-6	-30*
COc1ccccc1OCCCC(=O)Nc1ccc(N2CCOCC2)cc1	-3	8	8	3	1	3
O=C(COC(=O)C1CC1)NCc1ccccc1Cl	-3	-6	2	-24	4	2
O=C1c2cccc(OCC(=O)N3N=C(c4cccs4)CC3c3ccc(F)cc3)c2CCN1Cc1cccnc1 (stereo not drawn)	-6	-7	38*	6	-5	2
CN(Cc1ccccc1)C(=O)COC(=O)CCNC(=O)c1ccccc1Cl	3	5	3	4	-1	-1
CN(C(=O)COC(=O)CN1C(=O)c2ccccc2C1=O)c1c(N)n(Cc2ccccc2)c(=O)[nH]c1=O	-5	6	-5	-2	-1	1
COc1ccc(NC(=O)CN2C(=O)COc3ccc(S(=O)(=O)N4CCCCC4)cc32)cc1OC	5	2	4	2	2	-4
COc1ccc(NC(=S)N(Cc2cccc(Br)c2)CC2CCC(C(=O)O)CC2)cc1 (stereo not drawn)	-8	10	4	4	7	-3
CC(=O)Nc1ccc(S(=O)(=O)NCC(=O)NNC(=O)COc2c(C)cccc2C)cc1	nt	2	nt	nt	nt	nt
SMILES	PME-1 primary	PREPL inh	LYPLA2 counter	Fam108B inh	LYPLA1 counter	MEX-5 binding
COc1ccc([N+](=O)[O-])cc1NC(=O)C1(c2ccc(OC)c(OC)c2)CCOCC1	-2	-3	2	1	3	1
Cc1cc(O)c(C=O)c2c1C(=O)Oc1c(CO)c(O)c3c(c1O2)C(O)OC3=O (stereo not drawn)	8	45*	2	12	-4	nt
Cc1nnc(SCC(=O)Nc2sc3c(c2C#N)CCCC3)[nH]c1=O	1	18	-10	-1	-2	-2
CSc1ccc(S(=O)(=O)N2CCC(C(=O)Nc3ccc(C(N)=O)cc3)CC2)cc1	-5	-8	4	-3	-3	0
Cc1ccccc1NC(=O)CN1C(=O)S/C(=C\c2ccc(-c3cc(C(=O)O)ccc3C)o2)C1=O	nt	nt	nt	nt	nt	-54*
COc1ccc(-n2c(N)c(C(=O)NCc3ccco3)c3nc4ccccc4nc32)cc1	2	9	-7	0	-6	-5
CCn1nc([N+](=O)[O-])c(C(C#N)c2nc3ccccc3n2C)c(Cl)c1=O (stereo not drawn)	17	14	7	8	3	-8
COC(=O)CCCC1=CC2=CC(=O)C(C)(OC(=O)c3ccco3)C(=O)C2=CO1 (stereo not drawn)	5	3	5	6	2	-42*
O=C1C2CC=C(Cl)CC2C(=O)N1CCc1ccccc1 (stereo not drawn)	0	-1	-1	3	1	-34*
Cc1cc(C(C)(C)C)ccc1OCCn1ccnc1	-1	-7	1	6	1	19
O=C1CC(C(=O)Nc2ccc(Br)cc2)C2(CCCC2)O1 (stereo not drawn)	0	-15	2	0	2	0
COC(=O)CCC(=O)OC1(C)C(=O)C=C2C=C(C3CC3)N(c3ccc(CO)cc3)C=C2C1=O (stereo not drawn)	1	26	1	1	0	-36*
CCN1C/C(=C/c2cccs2)c2nc3ccccc3c(C(=O)O)c2C1	-3	17	0	1	0	-27*
Oc1cccc(/C=N/N=C/c2cccc(O)c2O)c1O	-3	2	-13	1	-5	-37*
O=C1SC(SCc2ccccc2Cl)=N/C1=C\c1ccc(C(=O)O)cc1	3	-8	-10	0	1	-41*
Nc1cc(Cl)ccc1N1CCCC1	-6	15	4	1	1	-4
C#Cc1ccc([C@@H]2C=C(C(=O)N3CCN(Cc4ccc5c(c4)OCO5)CC3)O[C@H](OCCCCO)C2)cc1	-3	45*	-3	1	0	4
CCCCC(=O)NC(c1ccccc1Cl)c1c(O)ccc2ccccc12 (stereo not drawn)	45*	9	-3	1	-6	0
CC(=O)Nc1ccccc1S(=O)(=O)CC1CC1(Cl)Cl (stereo not drawn)	-2	-5	2	-2	3	0
CCCCn1c(O)c(N=Nc2ccccn2)c2ccccc21	0	5	-6	-5	-3	-31*
Cc1cc(C)c(C(=O)COC(=O)c2cc([N+](=O)[O-])ccc2NCCO)cc1C	-5	2	-21	-4	-13	5
O=C1CCNc2ccc(-c3ccccc3)cc21	-2	0	2	-2	-3	-67*
CN(C)c1ccc(C(CNC(=O)c2ccc(C#N)cc2)c2c[nH]c3ccccc23)cc1 (stereo not drawn)	9	65*	12	12	-5	1
N=c1c(S(=O)(=O)c2ccccc2)cc2c(=O)n3ccccc3nc2n1Cc1cccnc1	-4	-5	2	-2	0	-42*
COc1ccc(C(=O)c2c(C)oc3ccc(O)c(CN4CCOCC4)c23)cc1	2	7	-4	3	-5	2

Source: PubChem (several laboratories)
